According to PubChem BioAssay AID1159580 (chemical genetic matrix, 2015):
Screen size: about 5,500 compounds; about 2,000 (36%) were called active. Not shown: some 18% with an inconclusive outcome. No stated cut-off is given here; in the data, active means normalized growth mostly below about 0.91 (no sharp cut-off); inconclusive means no clear call, values can overlap the other calls; inactive means mostly above about 0.92. The list shows a part of the results.

Experiment: chemical genetic growth profiling, strain panel (AID 1159580);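 further: tested at 20 µM; growth read once vehicle control cultures reached saturation at 30 °C; 1 = growth at the plate median or of vehicle wells; lower values mean less growth of the strain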
Conditions: growth OD

Measured: normalized growth

C[C@@H]1O[C@@H](O[C@H]2CC[C@]3(C=O)C4CC[C@]5(C)[C@@H](C6=CC(=O)OC6)CC[C@]5(O)C4CC[C@]3(O)C2)[C@H](O)[C@H](O)[C@H]1O (stereo not given in full)
inactive: S. cerevisiae deletion strains, locus YJR066W, strain TOR1, hits give low values 0.953 | S. cerevisiae deletion strains, locus YJR075W, strain HOC1, hits give low values 0.989 | S. cerevisiae deletion strains, locus YKL009W, strain mrt4, hits give low values 1.05 | S. cerevisiae deletion strains, locus YKL068W, hits give low values 0.991 | S. cerevisiae deletion strains, locus YKL085W, strain MDH1 (second series), hits give low values 0.999 | S. cerevisiae deletion strains, locus YKL085W, strain MDH1, hits give low values 0.999 | S. cerevisiae deletion strains, locus YKL160W, strain elf1, hits give low values 1.01 | S. cerevisiae deletion strains, locus YKL190W, strain CNB1, hits give low values 0.988 | S. cerevisiae deletion strains, locus YKR001C, strain vps1, hits give low values 0.995 | S. cerevisiae deletion strains, locus YKR026C, strain gcn3, hits give low values 0.997 | S. cerevisiae deletion strains, locus YKR091W, strain srl3, hits give low values 0.997 | S. cerevisiae deletion strains, locus YLL001W, strain dnm1, hits give low values 1.01 | S. cerevisiae deletion strains, locus YLL026W, hits give low values 0.995 | S. cerevisiae deletion strains, locus YLL041C, strain sdh2, hits give low values 1 | S. cerevisiae deletion strains, locus YLR027C, strain aat2, hits give low values 0.999 | S. cerevisiae deletion strains, locus YLR039C, strain RIC1, hits give low values 0.977 | S. cerevisiae deletion strains, locus YLR058C, strain SHM2, hits give low values 0.981 | S. cerevisiae deletion strains, locus YLR102C, strain apc9, hits give low values 0.997 | S. cerevisiae deletion strains, locus YLR113W, strain HOG1, hits give low values 0.952 | S. cerevisiae deletion strains, locus YLR221C, strain rsa3, hits give low values 1.01 | S. cerevisiae deletion strains, locus YLR258W, strain gsy2, hits give low values 0.991 | S. cerevisiae deletion strains, locus YLR262C, strain YPT6 (second series), hits give low values 1.01 | S. cerevisiae deletion strains, locus YLR262C, strain YPT6, hits give low values 0.914 | S. cerevisiae deletion strains, locus YLR268W, strain sec22, hits give low values 1.01 | S. cerevisiae deletion strains, locus YLR320W, strain mms22, hits give low values 0.989 | S. cerevisiae deletion strains, locus YLR330W, strain CHS5, hits give low values 1 | S. cerevisiae deletion strains, locus YLR342W, strain FKS1 (second series), hits give low values 1.06 | S. cerevisiae deletion strains, locus YLR342W, strain FKS1, hits give low values 0.999 | S. cerevisiae deletion strains, locus YLR357W, strain rsc2, hits give low values 0.959 | S. cerevisiae deletion strains, locus YLR370C, strain arc18, hits give low values 1.01 | S. cerevisiae deletion strains, locus YLR371W, strain rom2, hits give low values 0.978 | S. cerevisiae deletion strains, locus YLR384C, strain iki3, hits give low values 0.987 | S. cerevisiae deletion strains, locus YLR418C, strain cdc73, hits give low values 0.964 | S. cerevisiae deletion strains, locus YML016C, strain PPZ1, hits give low values 0.995 | S. cerevisiae deletion strains, locus YML032C, strain rad52, hits give low values 0.991 | S. cerevisiae deletion strains, locus YML120C, strain ndi1, hits give low values 0.994 | S. cerevisiae deletion strains, locus YML124C, strain tub3, hits give low values 0.983 | S. cerevisiae deletion strains, locus YMR058W, strain fet3, hits give low values 1 | S. cerevisiae deletion strains, locus YMR078C, strain ctf18, hits give low values 0.976 | S. cerevisiae deletion strains, locus YMR125W, strain sto1, hits give low values 0.969 | S. cerevisiae deletion strains, locus YMR129W, hits give low values 0.998 | S. cerevisiae deletion strains, locus YMR205C, strain PFK2, hits give low values 0.954 | S. cerevisiae deletion strains, locus YMR223W, strain ubp8, hits give low values 0.962 | S. cerevisiae deletion strains, locus YMR231W, strain pep5, hits give low values 0.998 | S. cerevisiae deletion strains, locus YMR307W, strain GAS1, hits give low values 0.977 | S. cerevisiae deletion strains, locus YNL067W, strain RPL9B, hits give low values 0.975 | S. cerevisiae deletion strains, locus YNL071W, strain lat1, hits give low values 1 | S. cerevisiae deletion strains, locus YNL183C, strain NPR1, hits give low values 0.965 | S. cerevisiae deletion strains, locus YNL209W, strain ssb2, hits give low values 1 | S. cerevisiae deletion strains, locus YNL233W, strain BNI4, hits give low values 0.999 | S. cerevisiae deletion strains, locus YNL248C, strain rpa49, hits give low values 1.01 | S. cerevisiae deletion strains, locus YNL250W, strain rad50, hits give low values 0.993 | S. cerevisiae deletion strains, locus YNL271C, strain bni1, hits give low values 0.985 | S. cerevisiae deletion strains, locus YNL298W, strain CLA4, hits give low values 1 | S. cerevisiae deletion strains, locus YNL307C, strain MCK1, hits give low values 0.992 | S. cerevisiae deletion strains, locus YNL322C, strain KRE1 (second series), hits give low values 1.01 | S. cerevisiae deletion strains, locus YNL322C, strain KRE1, hits give low values 0.994 | S. cerevisiae deletion strains, locus YNR049C, strain mso1, hits give low values 1.01 | S. cerevisiae deletion strains, locus YNR052C, strain pop2, hits give low values 0.998 | S. cerevisiae deletion strains, locus YOL006C, strain TOP1, hits give low values 1.12 | S. cerevisiae deletion strains, locus YOL012C, strain htz1 0.98 | S. cerevisiae deletion strains, locus YOL147C, strain pex11, hits give low values 0.998 | S. cerevisiae deletion strains, locus YOR001W, strain rrp6, hits give low values 1 | S. cerevisiae deletion strains, locus YOR061W, strain CKA2, hits give low values 0.973 | S. cerevisiae deletion strains, locus YOR069W, strain VPS5, hits give low values 1 | S. cerevisiae deletion strains, locus YOR070C, strain gyp1, hits give low values 0.999 | S. cerevisiae deletion strains, locus YOR080W, strain dia2, hits give low values 0.988 | S. cerevisiae deletion strains, locus YOR083W, strain WHI5, hits give low values 1.01 | S. cerevisiae deletion strains, locus YOR106W, strain vam3, hits give low values 0.998 | S. cerevisiae deletion strains, locus YOR136W, strain idh2, hits give low values 1 | S. cerevisiae deletion strains, locus YOR144C, strain elg1, hits give low values 0.993 | S. cerevisiae deletion strains, locus YOR184W, strain ser1, hits give low values 0.975 | S. cerevisiae deletion strains, locus YOR231W, strain MKK1, hits give low values 0.996 | S. cerevisiae deletion strains, locus YOR265W, strain rbl2, hits give low values 0.999 | S. cerevisiae deletion strains, locus YOR270C, strain vph1, hits give low values 1.02 | S. cerevisiae deletion strains, locus YOR290C, strain snf2, hits give low values 0.994 | S. cerevisiae deletion strains, locus YOR316C, strain cot1, hits give low values 0.991 | S. cerevisiae deletion strains, locus YPL051W, strain arl3, hits give low values 1.01 | S. cerevisiae deletion strains, locus YPL055C, strain LGE1, hits give low values 1 | S. cerevisiae deletion strains, locus YPL078C, strain atp4, hits give low values 1.02 | S. cerevisiae deletion strains, locus YPL106C, strain sse1, hits give low values 0.977 | S. cerevisiae deletion strains, locus YPL240C, strain hsp82, hits give low values 1.01 | S. cerevisiae deletion strains, locus YPL241C, strain CIN2, hits give low values 0.995 | S. cerevisiae deletion strains, locus YPL256C, strain CLN2, hits give low values 0.987 | S. cerevisiae deletion strains, locus YPR119W, strain clb2, hits give low values 1 | S. cerevisiae deletion strains, locus YPR141C, strain kar3, hits give low values 0.98 | S. cerevisiae deletion strains, locus YPR163C, strain tif3, hits give low values 0.983 | S. cerevisiae deletion strains, locus YPR167C, strain met16, hits give low values 1 | S. cerevisiae deletion strains, strain wtn01, hits give low values 1.03 | S. cerevisiae strains, strain wild type, hits give low values 0.989
